A word on the AC50: it is the concentration at which the activity in the assay is half-maximal.

Results filed as inconclusive are left out. The source made the active and inactive calls. How the source made its calls: active means hit-call score of the fitted dose curve at least 0.9, where 1 is the maximum; inconclusive means response in the unintended direction; inactive means score below 0.9.

Results on 40 molecules are retold here after PubChem BioAssay (EPA / NIEHS).

This assay deals with Peroxisome proliferator-activated receptor gamma (Homo sapiens) (UniProt P37231). The experiment in a line: ATG_PPARg_TRANS: Attagene TRANS-FACTORIAL HepG2 Assay for human Peroxisome Proliferator-activated Receptor-gamma (PPARg) (AID 2283007). Here is the method: ATG_TRANS is a cell-based, multiplexed-readout assay that uses HepG2, a human liver cell line, with measurements taken at 24 hours after chemical dosing in a 24-well plate.ATG_PPARg_TRANS is one of 30 assay component(s) measured or calculated from the ATG_TRANS assay. It is designed to make measurements of mRNA induction, a form of inducible reporter, as detected with fluorescence intensity signals by Reverse transcription polymerase chain reaction (RT-PCR) and Capillary electrophoresis technology.Data from the assay component ATG_PPARg_TRANS was analyzed into 1 assay endpoint. This assay endpoint, ATG_PPARg_TRANS, was analyzed in the positive analysis fitting direction relative to DMSO as the negative control and baseline of activity. Using a type of inducible reporter, measures of mRNA for gain-of-signal activity can be used to understand the reporter gene at the transcription factor-level as they relate to the gene PPARG. Furthermore, this assay endpoint can be referred to as a primary readout, because this assay has produced multiple assay endpoints where this one serves a reporter gene function. To generalize the intended target to other relatable targets, this assay endpoint is annotated to the nuclear receptor intended target family, where the subfamily is non-steroidal.
Peroxisome proliferator-activated receptor gamma (Homo sapiens), sequence (P37231 whole entry, looked up): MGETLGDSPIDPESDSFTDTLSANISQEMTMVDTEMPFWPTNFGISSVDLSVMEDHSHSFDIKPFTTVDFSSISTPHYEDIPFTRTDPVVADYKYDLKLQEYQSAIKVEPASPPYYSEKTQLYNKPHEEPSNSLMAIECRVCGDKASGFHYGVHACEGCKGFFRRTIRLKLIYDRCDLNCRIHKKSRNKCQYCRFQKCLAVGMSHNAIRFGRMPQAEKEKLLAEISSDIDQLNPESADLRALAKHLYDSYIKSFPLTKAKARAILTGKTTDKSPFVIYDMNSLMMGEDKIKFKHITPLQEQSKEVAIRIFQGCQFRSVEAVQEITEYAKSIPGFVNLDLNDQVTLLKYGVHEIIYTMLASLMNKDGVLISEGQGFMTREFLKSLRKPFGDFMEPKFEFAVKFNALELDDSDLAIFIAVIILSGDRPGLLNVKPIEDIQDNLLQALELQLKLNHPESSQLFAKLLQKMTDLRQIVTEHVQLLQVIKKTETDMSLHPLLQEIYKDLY
Human liver HepG2 cells are transiently transfected with multiple reporter transcription units (MRTUs) in 6-well plates using FuGene 6 reagent (Roche; 3 ml FuGene/1 mg DNA). The MRTU constructs are regulated by a cis-regulating element (promoter). […] A major difference between the CIS and TRANS system is that in CIS activities of endogenous TFs are measured, whereas the TRANS assay evaluates changes in activities of exogenous, chimeric NR-Gal4 proteins. […] At the end of 24 hour incubation, total RNA was isolated using TriZol reagent (Invitrogen). The isolated RNA is then reverse-transcribed using oligo(dT) primer and Mo-MLV reverse transcriptase (Invitrogen) with DNAse I (Ambion) treatment for 30 min. The one-tenth of the produced cDNA was amplified by PCR using Taq DNA polymerase (Invitrogen) and two reporter sequence-specific primers. The PCR products were fluorescently labeled by primer extension with 6-arboxyfluorescein (6-FAM) 5'-labeled reporter sequence-specific primer (2 min at 95 C, 20 s at 68 C and 10 min at 72 C) and these products were digested with 5U of HpaI (New England Biolabs) for 2h at 37 C. The fragments were purified using Qiaquick PCR columns (Qiagen), analyzed on an ABI 3130xL genetic analyzer (Applied Biosystems) with peak positions identified by using a set of X-rhodamine (ROX)-labeled MapMarker1000 molecular weight standards (BioVentures). The raw capillary electrophoresis data was processed using Attagraph software (Attagene).
As for `CC(C)(C)C1=CC(=O)C(C(C)(C)C)=CC1=O`, the AC50 is 50 µM (active).

Consider `CC(C)CC(C)CC(O)CC(C)C` (stereo not given), for which the molecule was classed as inactive. Same read-out and setting: under `COC(=O)c1ccc([N+](=O)[O-])cc1` stands “inactive”; under `CN(C)c1cccc(O)c1`, “inactive”; under `Cc1[nH]c(=O)c(C#N)cc1-c1ccncc1`, “inactive”. With `CCCCCCCCCC(C)C=O` (stereo not given), the AC50 is 18.5 µM (active). In the case of `C=C(CC(=O)O)C(=O)O`, the result was inactive. Consider `O=C(CC(=O)c1ccccc1)c1ccccc1`, for which the concentration at half-maximal activity (AC50) was 3.74 µM (active). Regarding `CCOCCOCCOCC`, the result was inactive. For `CSc1c(Cl)c(Cl)c(Cl)c(Cl)c1Cl`, the half-maximal activity concentration (AC50) was 6.23 µM (active).

Regarding `CCC(Cl)C(Cl)C(Cl)CC(Cl)C(Cl)C(C)Cl` (stereo not given), the concentration at half-maximal activity (AC50) was 22.3 µM (active). On the same count and under the same terms, under `CC(=O)Nc1ccc(C(=O)CCl)cc1` stands 2.31 µM (active). Turning to `CN(c1nccc(=O)[nH]1)C1CCN(c2nc3ccccc3n2Cc2ccc(F)cc2)CC1`, the result was inactive.

On to `CCNCCO`, for which the molecule was called inactive.

As for `O=C1c2ccccc2C(=O)c2c(O)ccc(O)c21`, the AC50 was 8.37 µM (active). With `CCc1ncc(C)[nH]1`, the outcome was inactive.

Regarding `C[C@H]1O[C@@H](O[C@H]2[C@@H](O)C[C@H](O[C@H]3[C@@H](O)C[C@H](O[C@H]4CC[C@@]5(C)[C@H](CC[C@@H]6[C@@H]5C[C@@H](O)[C@]5(C)[C@@H](C7=CC(=O)OC7)CC[C@]65O)C4)O[C@@H]3C)O[C@@H]2C)C[C@H](O)[C@@H]1O`, the call was inactive. Still for that read-out and setting: next, `Cc1ccc(N)c(S(=O)(=O)O)c1`: “inactive”; `COc1cc([C@@H]2c3cc4c(cc3[C@@H](O[C@@H]3O[C@@H]5CO[C@@H](C)O[C@H]5[C@H](O)[C@H]3O)[C@H]3COC(=O)[C@H]23)OCO4)cc(OC)c1O`: “inactive”. On to `O=CCc1ccccc1`, for which the AC50 was 22.9 µM (active). Same read-out and setting: next, `N#Cc1ccc(CC(=O)c2cccc(C(F)(F)F)c2)cc1`: 31.4 µM (active). Take `OCC#CCO`: the molecule was called inactive. The same measure, in the same setting: under `CC1(C)C(=O)N(Cl)C(=O)N1Br` stands “inactive”; under `C=C(C)[C@@H]1CC=C(C)C(=O)C1`, “inactive”; under `Nc1ccc2c(O)cc(S(=O)(=O)O)cc2c1`, “inactive”. On the same count and under the same terms, under `COc1cc(Cl)c(OC)cc1N` stands “inactive”; under `FC(F)(F)COCC(F)(F)F`, “inactive”.

As for `C=Cc1ccc(C)cc1`, the call was inactive. Consider `CCCCCCCCN1CCCC1=O`, for which the call was inactive. `CC1(C)CCC[C@]2(C)[C@H]3CCO[C@]3(C)CC[C@@H]12`: the result was inactive.

As to `CCOC(=O)C1OC1c1ccccc1` (stereo not given), the molecule was called inactive. Same read-out and setting: under `O=C(O)CNc1ccccc1` stands “inactive”; under `O=Cc1ccccc1S(=O)(=O)O`, “inactive”.

For `CCCC(=O)C(CC)Sc1ccoc1C` (stereo not given), the AC50 was 33.6 µM (active).

With `C=COCCOCCOC=C`, the outcome was inactive. As to `CSCCC=O`, the concentration at half-maximal activity (AC50) is 56.3 µM (active). The same measure, in the same setting: under `CCCOC(=O)c1c(Cl)c(Cl)c(Cl)c(Cl)c1C(=O)OCCC` stands 5.66 µM (active).

With `CC1(C)C2=CCCC(C)(C)[C@]23CC[C@H]1C3`, the molecule was called inactive. Still for that read-out and setting: under `c1ccc(CN(Cc2ccccc2)Cc2ccccc2)cc1` stands “inactive”; under `Clc1ccc(C(c2ccccc2Cl)C(Cl)Cl)cc1` (stereo not given), “inactive”.
